From PubChem BioAssay (Tox21) come the findings set out here.

The target of assay [1] is Aryl hydrocarbon receptor (Homo sapiens) (UniProt P35869). Description: qHTS assay to identify small molecule that activate the aryl hydrocarbon receptor (AhR) signaling pathway (AID 743085). Further: nearly all actives have a fitted effect of over 15% in size. Further: potency means the concentration at half of the fitted maximal effect.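 On activation: HG2L7.5c1 human HepG2 liver cells with stably integrated DRE-driven firefly reporter; series mostly up to about 70 µM.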 In a few lines: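 Stably transfected human liver carcinoma cells (HG2L7.5c1; 20 DRE-firefly luciferase) were incubated 5 h, dosed, and kept 24 h at 37C. Agonism was scored from increased luciferase luminescence.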
Chain of Aryl hydrocarbon receptor (Homo sapiens) (P35869 whole entry, looked up): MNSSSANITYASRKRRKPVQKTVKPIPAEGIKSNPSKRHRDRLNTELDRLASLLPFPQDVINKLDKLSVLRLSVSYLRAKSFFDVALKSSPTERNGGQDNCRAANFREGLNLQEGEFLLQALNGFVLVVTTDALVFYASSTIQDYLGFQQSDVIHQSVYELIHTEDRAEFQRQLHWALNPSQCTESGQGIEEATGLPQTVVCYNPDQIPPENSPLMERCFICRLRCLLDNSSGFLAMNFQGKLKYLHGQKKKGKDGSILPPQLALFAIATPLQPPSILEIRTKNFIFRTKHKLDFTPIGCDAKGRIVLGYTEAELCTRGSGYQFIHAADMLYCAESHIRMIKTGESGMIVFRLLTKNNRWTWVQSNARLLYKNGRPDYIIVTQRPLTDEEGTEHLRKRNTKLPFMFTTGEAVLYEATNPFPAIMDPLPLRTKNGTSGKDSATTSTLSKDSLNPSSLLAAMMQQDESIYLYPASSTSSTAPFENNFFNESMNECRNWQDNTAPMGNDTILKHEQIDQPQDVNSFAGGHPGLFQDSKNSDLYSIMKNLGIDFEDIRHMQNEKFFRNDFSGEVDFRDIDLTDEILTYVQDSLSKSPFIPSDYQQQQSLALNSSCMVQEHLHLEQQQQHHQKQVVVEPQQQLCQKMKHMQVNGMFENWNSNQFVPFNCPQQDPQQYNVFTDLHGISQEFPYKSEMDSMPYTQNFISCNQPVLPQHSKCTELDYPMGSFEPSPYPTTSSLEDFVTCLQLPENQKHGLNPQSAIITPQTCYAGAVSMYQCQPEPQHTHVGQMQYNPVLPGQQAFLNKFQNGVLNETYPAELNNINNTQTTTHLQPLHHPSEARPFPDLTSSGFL
On the technique in general: qHTS replaces the single test concentration by a dilution series.

Assay [2] is described as follows: qHTS assay to identify small molecule that activate the aryl hydrocarbon receptor (AhR) signaling pathway - cell viability counter screen (AID 743086).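 Further: HepG2 liver cells carrying the AhR DRE luciferase reporter; series mostly up to about 70 µM; nearly all actives have a fitted effect of over 45% in size.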 In a few lines: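 HepG2-AhR-luc (HG2L7.5c1) cells, 4000/well, were preincubated 5 h at 37C, exposed to compound in qHTS format for 24 hr at 37C, then given CellTiter-Fluor for 30 min; viability was read as fluorescence in the reporter wells.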

For assay [3], the target named is Peroxisome proliferator-activated receptor gamma (Homo sapiens) (UniProt P37231). Description: qHTS assay to identify small molecule agonists of the peroxisome proliferator-activated receptor gamma (PPARg) signaling pathway (AID 743094; active means well fitted activation curve with a large enough effect in the signal ratio in the repeat runs, not every such curve was filed as active; the % refers to the signal ratio). The method, boiled down:
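GeneBLAzer PPARg UAS-bla HEK293H cells carrying a stably integrated beta-lactamase reporter were pre-incubated 5 h at 37C, then exposed to compounds in DMSO for 17 h at 37C; LiveBLAzer B/G FRET substrate was added for 1 h at room temperature and fluorescence read.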

Assay [4] has the same target. Put plainly: qHTS assay to identify small molecule antagonists of the peroxisome proliferator-activated receptor gamma (PPARg) signaling pathway (AID 743191; calls by dose curve; further: series mostly up to about 63 µM; nearly all actives have a fitted effect of over 30% in size). In a few lines: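 GeneBLAzer PPARg UAS-bla HEK293H cells carrying a UAS-driven beta-lactamase reporter were plated at 3000 cells/well, preincubated 5 h at 37C, then given compound for 17 h at 37C; LiveBLAzer B/G FRET substrate was read after 1 h at room temperature.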

Assay [5] can be described thus: qHTS assay to identify small molecule antagonists of the peroxisome proliferator-activated receptor gamma (PPARg) signaling pathway - cell viability counter screen (AID 743194). Further: nearly all actives have a fitted effect of over 55% in size. Conditions: Potency: co-treated with 50 nM rosiglitazone. In a few lines:
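PPARg-UAS-bla HEK293H cells were plated, rested 5 h at 37 C, then treated with compounds plus rosiglitazone (50 nM final) for 17 h at 37 C; viability was then read by CellTiter-Glo luminescence after 30 min at room temperature.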

Assay [6] in a line: qHTS assay for small molecule agonists of the antioxidant response element (ARE) signaling pathway (AID 743202; active means well fitted activation curve with a large enough effect in the signal ratio in the repeat runs, not every such curve was filed as active; the % refers to the signal ratio). In a few lines:
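Compounds delivered in DMSO to ARE-bla HepG2 cells (2,000 cells/well, pre-incubated 5 h) and left 16 h at 37 C. LiveBLAzer B/G FRET substrate then added for 2 h at RT before fluorescence reading.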

Assay [7] in a line: qHTS assay for small molecule activators of the heat shock response signaling pathway - cell viability counter screen (AID 743209). Further: nearly all actives have a fitted effect of over 50% in size. In a few lines: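 CellSensor HSE-bla HeLa cells, plated overnight at 37 C/5% CO2, were exposed to compounds in DMSO for 5 h at 37 C. Viability was then read in the same wells by CellTiter-Glo luminescence after 30 min at room temperature.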
A short description of assay [8]: qHTS assay to identify small molecule agonists of the peroxisome proliferator-activated receptor delta (PPARd) signaling pathway - cell viability counter screen (AID 743211). Further: nearly all actives have a fitted effect of over 55% in size. The method, boiled down:
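In the same wells used for beta-lactamase reporter measurement, cytotoxicity is scored by CellTiter-Glo. HEK293H PPARd-bla cells receive compound for 17 h at 37C following a 5 h settling period.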

For assay [9], the target named is Peroxisome proliferator-activated receptor delta (Homo sapiens) (UniProt Q03181). Description: qHTS assay to identify small molecule agonists of the peroxisome proliferator-activated receptor delta (PPARd) signaling pathway (AID 743212; calls by dose curve). The method, boiled down:
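A PPARd-bla HEK293H line with beta-lactamase under an Upstream Activator Sequence is treated with compounds at 37 C. Substrate loading for 2 h at room temperature precedes the fluorescence measurement.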

Assay [10] is described as follows: qHTS assay to identify small molecule antagonists of the peroxisome proliferator-activated receptor delta (PPARd) signaling pathway - cell viability counter screen (AID 743213). Further: nearly all actives have a fitted effect of over 50% in size. The method, boiled down: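 Same-well viability: cells pre-incubated 5 h, dosed with compound plus 300 nM L165041, kept 17 h at 37 C, FRET substrate 2 h RT, then CellTiter-Glo 30 min RT and luminescence.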

Assay [11] concerns the target Peroxisome proliferator-activated receptor delta (Homo sapiens) (UniProt Q03181). Description: qHTS assay to identify small molecule antagonists of the peroxisome proliferator-activated receptor delta (PPARd) signaling pathway (AID 743215; active means well fitted inhibition curve with a large enough effect in the signal ratio in the repeat runs, not every such curve was filed as active; the % refers to the signal ratio;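 further: cells stimulated with agonist L165041 at 300 nM final during compound exposure; series mostly up to about 62 µM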). In a few lines:
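PPARd UAS-bla HEK293H cells were pre-incubated 5 h at 37 C, then given test compounds in DMSO plus agonist L165041 (300 nM final). After 17 h at 37 C, beta-lactamase FRET substrate was added; fluorescence read after 2 h at room temperature.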

Assay [12] has as its target Bile acid receptor (Homo sapiens) (UniProt Q96RI1). Put plainly: qHTS assay to identify small molecule antagonists of the farnesoid-X-receptor (FXR) signaling pathway (AID 743217; active means well fitted inhibition curve with a large enough effect in the signal ratio in the repeat runs, not every such curve was filed as active; the % refers to the signal ratio). In a few lines:
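FXR-UAS-bla HEK 293T cells pre-incubated 5 h at 37 °C, then exposed to compounds with chenodeoxycholic acid (50 uM final) for 16 h at 37 °C. Beta-lactamase reporter read by LiveBLAzer B/G FRET substrate fluorescence after 2 h at room temperature.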

Assay [13] in a line: qHTS assay to identify small molecule agonists of the farnesoid-X-receptor (FXR) signaling pathway - cell viability counter screen (AID 743218). Further: nearly all actives have a fitted effect of over 45% in size. The method, boiled down:
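FXR-UAS-bla HEK 293T cells, plated 5 h at 37 C, were exposed to compounds for 16 h at 37 C. CellTiter-Glo was then added to the same wells as the bla readout; luminescence read after 30 min at room temperature.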

Assay [14] concerns the target Bile acid receptor (Homo sapiens) (UniProt Q96RI1). Put plainly: qHTS assay to identify small molecule agonists of the farnesoid-X-receptor (FXR) signaling pathway (AID 743220; active means well fitted activation curve with a large enough effect in the signal ratio in the repeat runs, not every such curve was filed as active; the % refers to the signal ratio). In a few lines:
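Beta-lactamase reporter under UAS control in GeneBLAzer FXR HEK 293T cells (5000/well) measured with LiveBLAzer FRET substrate after 2 h at room temperature. Compound exposure lasted 16 h at 37C.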

The nature of assay [15]: qHTS assay to identify small molecule antagonists of the farnesoid-X-receptor (FXR) signaling pathway - cell viability counter screen (AID 743221; active means well fitted cell-killing curve with a large enough effect in the repeat runs, not every such curve was filed as active; further: nearly all actives have a fitted effect of over 50% in size). In a few lines:
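Here viability was scored by luminescence after CellTiter-Glo addition to wells already read for beta-lactamase. Prior treatment: compound plus CDCA (50 uM final), 16 h, 37 C, HEK 293T FXR-bla cells.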

Assay [16] can be described thus: qHTS assay to identify small molecule agonists of the vitamin D receptor (VDR) signaling pathway - cell viability counter screen (AID 743224). Further: series mostly up to about 63 µM; nearly all actives have a fitted effect of over 50% in size. The method, boiled down:
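VDR-bla cells were preincubated 4 h at 37C/5% CO2, then exposed to compounds for 16 h. After the 2 h room-temperature bla FRET read, CellTiter-Glo was added to the same wells and luminescence read after 30 min.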

Assay [17] is described as follows: qHTS assay for small molecule agonists of the antioxidant response element (ARE) signaling pathway - cell viability counter screen (AID 743203; calls by dose curve; further: nearly all actives have a fitted effect of over 55% in size). In a few lines:
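CellSensor ARE-bla HepG2 cells, 2,000 per well, rested 5 hrs at 37C/5% CO2, then exposed to compound in DMSO for 16 hrs; viability read as CellTiter-Glo luminescence after 30 min at room temperature, in the reporter wells.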

Assay [18] in a line: qHTS assay for small molecule activators of the heat shock response signaling pathway (AID 743210; active means well fitted activation curve with a large enough effect in the signal ratio in the repeat runs, with a control signal flat, not every such curve was filed as active; the % refers to the signal ratio;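 further: HeLa cells with beta-lactamase reporter driven by heat shock elements; series mostly up to about 63 µM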). In a few lines:
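Reporter gene assay: HeLa cells stably bearing an HSE-bla construct, compound treatment 5 h at 37 C, LiveBLAzer substrate 2.5 h at RT, fluorescence intensity.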

Assay [19] addresses Vitamin D3 receptor (Homo sapiens) (UniProt P11473). Put plainly: qHTS assay to identify small molecule agonists of the vitamin D receptor (VDR) signaling pathway (AID 743222; calls by dose curve). The method, boiled down:
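VDR-bla cells were plated 4 h at 37C/5% CO2, then exposed to compounds in DMSO for 16 h. After LiveBLAzer B/G FRET substrate addition and 2 h at room temperature, beta-lactamase reporter fluorescence was read.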

Assay [20] has the same target. Description: qHTS assay to identify small molecule antagonists of the vitamin D receptor (VDR) signaling pathway (AID 743223; active means well fitted inhibition curve with a large enough effect in the signal ratio in the repeat runs, not every such curve was filed as active; the % refers to the signal ratio). The method, boiled down:
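Inhibition of agonist-driven VDR signalling is scored in VDR-bla cells: 3 nM final 1alpha,25-dihydroxyvitamin D3 plus compound, 16 h at 37C, then beta-lactamase detection by FRET substrate fluorescence after 2 h.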

Records with an inconclusive call do not appear. Active and inactive are the calls of the source. Unless noted, the call rests on the fitted dose curve; in most records, active means well fitted curve in the direction sought with a large enough effect in the repeat runs; inconclusive means weak or mixed curves; inactive means no such curve, though single readings can be large; an effect the other way counts as inactive or inconclusive.

Chain of Vitamin D3 receptor (Homo sapiens) (P11473 whole entry, looked up): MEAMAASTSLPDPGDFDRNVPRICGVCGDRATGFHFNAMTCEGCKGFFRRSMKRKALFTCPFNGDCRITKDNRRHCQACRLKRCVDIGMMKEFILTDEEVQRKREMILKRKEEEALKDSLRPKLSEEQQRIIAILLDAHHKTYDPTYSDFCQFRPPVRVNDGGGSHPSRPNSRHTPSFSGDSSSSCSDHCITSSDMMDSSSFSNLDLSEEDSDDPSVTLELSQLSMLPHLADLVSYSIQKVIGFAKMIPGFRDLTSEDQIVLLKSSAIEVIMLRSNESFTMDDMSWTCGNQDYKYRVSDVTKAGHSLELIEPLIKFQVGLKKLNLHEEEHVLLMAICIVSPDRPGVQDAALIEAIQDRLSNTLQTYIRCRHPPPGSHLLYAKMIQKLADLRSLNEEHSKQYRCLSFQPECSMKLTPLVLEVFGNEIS
Chain of Peroxisome proliferator-activated receptor gamma (Homo sapiens) (P37231 whole entry, looked up): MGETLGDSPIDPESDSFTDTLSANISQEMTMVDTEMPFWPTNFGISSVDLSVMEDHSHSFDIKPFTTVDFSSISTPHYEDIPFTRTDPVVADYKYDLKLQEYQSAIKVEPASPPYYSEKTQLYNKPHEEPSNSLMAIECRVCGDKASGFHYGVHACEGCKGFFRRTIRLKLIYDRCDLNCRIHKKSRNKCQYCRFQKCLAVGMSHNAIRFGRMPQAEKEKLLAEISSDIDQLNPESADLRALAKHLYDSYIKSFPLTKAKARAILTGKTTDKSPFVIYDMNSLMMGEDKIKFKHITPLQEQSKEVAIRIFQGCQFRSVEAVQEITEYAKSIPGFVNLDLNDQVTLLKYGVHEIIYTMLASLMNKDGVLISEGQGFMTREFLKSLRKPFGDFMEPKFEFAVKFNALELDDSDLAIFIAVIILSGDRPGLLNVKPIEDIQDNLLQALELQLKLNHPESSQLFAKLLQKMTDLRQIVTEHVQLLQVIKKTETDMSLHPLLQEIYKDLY
Chain of Bile acid receptor (Homo sapiens) (Q96RI1 whole entry, looked up): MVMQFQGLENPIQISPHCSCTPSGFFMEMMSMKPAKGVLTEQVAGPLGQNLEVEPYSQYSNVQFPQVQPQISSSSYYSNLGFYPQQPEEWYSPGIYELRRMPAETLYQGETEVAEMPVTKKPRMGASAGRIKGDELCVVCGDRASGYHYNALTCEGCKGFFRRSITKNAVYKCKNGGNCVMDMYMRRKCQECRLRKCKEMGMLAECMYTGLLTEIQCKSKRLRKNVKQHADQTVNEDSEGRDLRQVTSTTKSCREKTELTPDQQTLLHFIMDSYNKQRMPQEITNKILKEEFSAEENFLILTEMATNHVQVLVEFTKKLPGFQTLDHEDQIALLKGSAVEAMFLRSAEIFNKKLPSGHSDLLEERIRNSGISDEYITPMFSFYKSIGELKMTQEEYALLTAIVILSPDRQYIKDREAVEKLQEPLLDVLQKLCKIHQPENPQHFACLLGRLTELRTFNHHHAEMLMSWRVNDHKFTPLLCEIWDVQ
Chain of Peroxisome proliferator-activated receptor delta (Homo sapiens) (Q03181 whole entry, looked up): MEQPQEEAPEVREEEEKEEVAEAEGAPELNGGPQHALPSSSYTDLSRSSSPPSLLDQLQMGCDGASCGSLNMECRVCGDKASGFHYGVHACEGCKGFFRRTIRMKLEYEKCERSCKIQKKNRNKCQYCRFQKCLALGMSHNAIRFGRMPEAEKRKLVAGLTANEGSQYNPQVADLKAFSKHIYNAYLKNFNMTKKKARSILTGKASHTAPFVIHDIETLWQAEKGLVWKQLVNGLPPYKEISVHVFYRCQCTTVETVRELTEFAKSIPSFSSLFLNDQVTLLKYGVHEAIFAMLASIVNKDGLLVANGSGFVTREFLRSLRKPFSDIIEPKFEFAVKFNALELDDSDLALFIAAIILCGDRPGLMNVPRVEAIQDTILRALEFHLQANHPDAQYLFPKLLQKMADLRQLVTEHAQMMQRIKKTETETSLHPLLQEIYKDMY

`CCCCOC(C)=O`: the Potency entry in assay [1], in assay [2], in assay [4], in assay [5], in assay [6] and in [7] was “inactive” throughout. Further, the Potency result in assay [8], in assay [10], in [11], in assay [13], in assay [15] and in [16] was “inactive” throughout. Moreover, the compound was called inactive in assay [3], in assay [9], in assay [12] and in assay [14].
Regarding `CC1=C2[C@H]3OC(=O)[C@@H](C)[C@@H]3CC[C@@]2(C)C=CC1=O`, the Potency result in assay [1], in assay [2], in [4], in [5], in assay [17] and in [7] was “inactive” throughout. Also, the Potency entry in assay [18], in [8], in assay [10], in [11], in [13] and in assay [15] was “inactive” in each case. Further, in [16], the Potency result was “inactive”. Besides, the call in [3], in assay [9], in [12] and in assay [14] was inactive.
In the case of `C[C@H](N)C(=O)c1ccccc1`, the Potency result in [1], in assay [2], in assay [4], in [5], in assay [17] and in assay [7] was “inactive” in each case. For the same compound, the Potency result in assay [18], in assay [8], in [10], in assay [11], in [13] and in assay [15] was “inactive” in each case. The outcome in assay [3], in assay [9], in [12], in assay [14], in [19] and in assay [20] was inactive.
For the compound `CCNc1nc(NCC)nc(SC)n1`, the Potency entry in assay [1], in [2], in assay [4], in [17], in [7] and in assay [18] was “inactive” each time. The Potency entry in assay [8], in [13], in assay [15] and in [16] was “inactive” throughout. Moreover, the call in assay [3], in [19] and in assay [20] was inactive.
As for `CCCN1CCC[C@@H]2Cc3nc(N)ncc3C[C@H]21`, the Potency in [1] was 21.1 µM (active). Moreover, the Potency entry in assay [2], in assay [4], in [5], in assay [7], in [18] and in assay [8] was “inactive” throughout. In addition, the Potency result in assay [13], in assay [15] and in assay [16] was “inactive” in each case. Further, the outcome in assay [3], in assay [19] and in assay [20] was inactive.
As to `COP(=O)(OC)O/C(C)=C/C(=O)N(C)C`, the Potency result in assay [1], in assay [2], in assay [4], in assay [6], in assay [7] and in assay [18] was “inactive” each time. For the same compound, the Potency entry in assay [8], in assay [10], in assay [15] and in [16] was “inactive” each time. In addition, the result in assay [3], in assay [9], in assay [19] and in [20] was inactive.
On to `CCCCS(=O)(=O)Cl`, for which the Potency entry in [1], in assay [2], in assay [4], in [5], in assay [17] and in assay [7] was “inactive” throughout. Moreover, the Potency entry in assay [18], in assay [8], in assay [10], in assay [11], in assay [13] and in [15] was “inactive” each time. The Potency entry in assay [16] is “inactive”. Also, the call in assay [3], in [9], in assay [12], in assay [14], in assay [19] and in assay [20] was inactive.
As for `CC(C)N(Cc1ccccc1)C(=O)C(C)(C)C`, the Potency entry in assay [1], in [2], in assay [4], in assay [6], in assay [17] and in [7] was “inactive” each time. In addition, the Potency entry in assay [18], in assay [8], in [10], in assay [11], in assay [13] and in [15] was “inactive” in each case. Besides, the Potency result in [16] was “inactive”. The outcome in [3], in [9], in [14], in assay [19] and in assay [20] was inactive.
`BrCC1CO1` (stereo not given): the Potency entry in assay [1], in [2], in assay [4], in assay [5], in assay [6] and in assay [7] was “inactive” throughout. For the same compound, the Potency entry in [18], in assay [8], in assay [10], in assay [15] and in assay [16] was “inactive” each time. Moreover, the compound was classed as inactive in assay [3], in assay [9], in assay [12], in assay [14], in assay [19] and in assay [20].
